YopH inh = inhibitors of Yersinia enterocolitica YopH tyrosine phosphatase. inhibition, % (test concentration not listed). fluorescence Ex485/Em525. 140,000 compounds, 0.16% hits. AID 898; in the data active = inhibition above about 50%
RmlCD inh mix = inhibitors of RmlC and RmlD coupled enzymes; RmlC/RmlD coupled enzyme inhibition, 384-well mixture HTS; 110,000 compounds, 0.39% hits; AID 1532; inhibition, % at 5.5 µM; in the data active = inhibition above about 30%, passing the limit was not always enough; inconclusive = no clear call, values can overlap the other calls
RmlCD artifact = RmlC/RmlD fluorescence artifact, counter-screen; shares compounds with RmlCD inh mix; RmlC/RmlD assay fluorescence artifact counter-screen; calls only; 360 compounds, 96% hits; AID 1696; call rule not given here;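 also: compound alone with no enzyme and no substrates present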
* marks the source's active call; other numbers are inactive results; i = inactive; ? = inconclusive; . = no result shown; + = active, no number. Shown are actives, neighbours in structure and some others; about 0.44% of the full set was active somewhere.

SMILES	YopH inh	RmlCD inh mix	RmlCD artifact
Cc1cccn2c(=O)c3cc(C#N)c(=O)n(-c4c(C)n(C)n(-c5ccccc5)c4=O)c3nc12	-27.8	10.0	.
COc1ccc(-c2cc(C(F)(F)F)n3nc(C(=O)Nc4cc(C)on4)cc3n2)cc1OC	-28.0	.	.
CCC(=O)Nc1c(OC(=O)CC)ccc2c(C)cc(=O)oc12	-52.5	+	+
O=[N+]([O-])c1ccc(/C=N/n2cnc3ccccc32)s1	-9.9	.	.
Cc1cc(C)c(OCCNC(=O)c2ccccc2Sc2ccccc2C#N)c(C)c1	-24.9	.	.
CCc1cc2c(CN3CCN(CCO)CC3)cc(=O)oc2cc1O	-26.0	61.0*	+
Cc1cc(C)nc(SCc2ccc(C(=O)N/N=C3\CC(C)CC(C)(C)C3)cc2)n1 (stereo not given)	-28.3	.	.
CC(Oc1ccc2oc(-c3ccccc3)c(C(=O)O)c2c1)C(=O)O (stereo not given)	-28.1	58.0*	+
CC(=O)Oc1ccc2cc(-c3nc4ccccc4n3C)c(=O)oc2c1	-39.6	.	+
COc1ccc(-c2cc(C(F)(F)F)n3nc(C(=O)N(C)Cc4ccccc4)cc3n2)cc1OC	.	.	+
N#Cc1cccc(NC(=O)Cn2c3[n+](c4ccc(C(F)(F)F)cc42)CCCCC3)c1	-6.7	.	.
O=C(O)CCC(=O)NC1CCCCCCC1	-19.9	0.0	.
COc1c2c(nc3occc13)C(CC=C(C)C)(OC)C(O)CC2 (stereo not given)	-23.0	-8.3	.
CCCCC(CC)CNC(=O)C1CC=CCC1C(=O)O (stereo not given)	-25.1	.	.
Cc1cc2oc3cc(NCCC4CCCN4C)ccc3c(=O)c2cc1C (stereo not given)	.	68.2*	+
CC1Cc2ccccc2N1C(=O)c1cc2sccc2n1Cc1ccc(F)cc1 (stereo not given)	-23.1	13.5	.
Cc1ccccc1-c1c(C)oc2cc(O)ccc2c1=O	-35.8	38.1*	+
CCC(C)NC(=O)CSC1=Nc2ccccc2C2=NC(CC(=O)NCc3ccccc3)C(=O)N12 (stereo not given)	-11.1	70.0	.
CCCCNC(=O)c1cc2c(=O)n3cccc(C)c3nc2n(Cc2ccncc2)c1=N	-31.1	89.0*	+
O=C1C2C(c3ccccc3)CC=CC2[C@H](c2cccc([N+](=O)[O-])c2)N1Cc1ccccc1 (stereo not given in full)	.	7.1	.
O=C(/C(C=Nc1ccc(F)cc1)=C(/O)c1ccco1)C(F)(F)F	-25.0	.	.
CCN1N=C(c2cc(Cl)sc2Cl)CSC1=O	4.3	5.4	.
Cc1cc2c(C)c(C)c(=O)[nH]c2cc1N	-6.6	45.2*	+
Cc1cc(C(F)F)n2ncc(C(=O)NCc3ccccc3F)c2n1	-32.7	.	.
C#CCNC(=O)C1=C[C@H](C)[C@@H](CCCO)[C@H](OCC)O1	.	4.3	.
SMILES	YopH inh	RmlCD inh mix	RmlCD artifact
CC(C)OC(=O)CC(=O)CSc1nc2c(cc1C#N)CCCC2	-26.9	58.6*	+
C=CCNC(=O)NC(=O)COC(=O)/C(C#N)=C/c1cc(C)n(CCC(C)C)c1C	-30.7	30.0*	+
CCOC(=O)CC(=O)CSc1nc2c(cc1C#N)CCC2	2.2	79.7*	+
CNS(=O)(=O)c1ccc(NC(=O)c2ccccn2)cc1	-23.8	.	.
Cc1cc(-n2c(=O)c(C#N)cc3c(=O)n4cccc(C)c4nc32)no1	-7.8	46.7*	+
CC(=O)Oc1cc2oc(=O)cc(C)c2cc1OC(C)=O	-22.8	i	.
Cc1cc(C(C)(C)C)oc1C(=O)N(CC(=O)NC1CCCC1)Cc1ccccc1Cl	-15.0	-10.6	.
CCn1c(C(=O)NCc2cccnc2)cc2sc(Cl)cc21	-36.7	.	.
Cc1cc(=O)[nH]c2cc(O)ccc12	-63.7	-2.0	.
O=C(Nc1ccc2oc(-c3ccncc3)nc2c1)c1cccs1	3.0	-0.4	.
COC(=O)c1ccc(-c2sc3nc(N4CCOCC4)c4c(c3c2N)CCCC4)o1	-2.1	116.4*	+
O=C(NCc1cc(C(F)(F)F)cc(C(F)(F)F)c1)C1CC(c2ccc(C(F)(F)F)cc2)=NO1 (stereo not given)	.	1.5	.
FC(F)(F)c1cccc(OCCN2CCN(Cc3ccccc3)CC2)c1	-5.0	.	.
CCCn1c(=N)c(C(=O)NC2CCCC2)cc2c(=O)n3cccc(C)c3nc21	5.7	42.5*	+
CCOC(=O)C1=C(C)NC(=O)C1CC(=O)O (stereo not given)	-13.1	.	.
COc1ccc2cc3cc(C(=O)NCCCN4CCOCC4)oc3nc2c1	-33.4	43.2*	+
CC(C)(C)NC(=O)CN(C(=O)C1(C)CC(=O)N=C2C=CC=CN21)C1CCCC1 (stereo not given)	9.2	39.2*	+
CCCOc1ccc2oc(=O)c3c(c2c1)CCCN3C(=O)CN1CCCC(C(=O)OCC)C1 (stereo not given)	-8.7	-9.6	.
CCCCNC(=O)c1cc2c(=O)n3cccc(C)c3nc2n(CCN2CCOCC2)c1=N	-41.8	.	.
O=C1CCCCC1c1cccc2ccccc12 (stereo not given)	-27.1	.	.
CC1CCc2cc(F)ccc2N1C(=O)C1(C)CC1(Cl)Cl (stereo not given)	-3.4	8.8	.
Cc1oc2cc(OCC(=O)O)ccc2c(=O)c1Oc1ccccc1	-24.4	5.5	.
CCOC(=O)C(C(=O)Nc1cccc(C)c1)C1CCCCC1 (stereo not given)	-25.0	-0.6	.
N=c1c(C(=O)NC2CCCC2)cc2c(=O)n3ccccc3nc2n1C1CCCC1	-40.3	84.7*	+
CCc1ccc(-c2cc(C(F)(F)F)n3nc(C(=O)Nc4c(C)nn(Cc5ccccc5C)c4C)cc3n2)s1	-4.1	-26.5	.
SMILES	YopH inh	RmlCD inh mix	RmlCD artifact
NC(=O)[C@@H]1CCCNc2c(I)cc([N+](=O)[O-])cc2C(=O)N[C@@H](CO)C(=O)NCC(=O)N1	-26.2	-14.0	.
COc1ccc(-c2oc3ncn4nc(Cc5ccccc5)nc4c3c2-c2ccc(OC)cc2)cc1	-9.6	84.2	.
COC(=O)c1nn(-c2ccccc2)c(Sc2ccc(C)cc2)c1/C=N/O	-30.7	-3.4	.
COCCCn1c(=NC(=O)c2ccncc2)c(C#N)cc2c(=O)n3cccc(C)c3nc21	-8.8	103.9*	+
CS(=O)(=O)N(CC(=O)NCc1ccc2c(c1)OCO2)Cc1ccc(Cl)cc1	-3.4	-6.5	.
CN1C(=O)C(Cc2c[nH]c3ccccc23)C(=O)N(C)C1=O	-26.4	.	.
CCOC(=O)CC(=O)CSc1nc(-c2cccnc2)ccc1C#N	-41.5	.	+
O=C(CN1CCCC1)N1CCCc2c1c(=O)oc1ccc(OCc3ccccc3)cc21	-37.4	-1.3	.
COc1ccc(Cc2c(O)nc(SCC(=O)N3CCCCCC3)[nH]c2=O)cc1	-33.7	-10.6	.
O=C(Nc1ccccc1)[C@@H]1CC=C[C@@H]2CCN(C3CCCCC3)C(=O)[C@@H]21	.	5.5	.
CCOc1cccc2cc(-c3csc(NC(=O)CCC(=O)N4CCC(C)CC4)n3)c(=O)oc12	13.4	+	+
Cc1cc(=O)oc2cc(O)ccc12	.	83.6*	+
CN1CCCC1CCNc1ccc2sc3ccccc3c(=O)c2c1 (stereo not given)	.	-10.9	.
CCOC(=O)CC(=O)CSc1nc2c(cc1C#N)CCCCC2	-40.6	76.4	.
O=c1cc(O)c2c(=O)n(-c3ccccc3)c3c(c2o1)CCCCC3	-28.5	.	.
Cc1ccc(CCNC(=O)CCc2nc3ccccc3[nH]2)cc1	-12.6	.	.
COC(=O)c1ccc(NC(=O)C2C3CCC(C3)C2C(=O)O)cc1 (stereo not given)	-29.3	4.5	.
O=c1cc(O)c2ccc(O)cc2o1	.	103.9	.
Clc1ccc2c(Cl)c(-c3nnc(-c4ccccc4)o3)sc2c1	-13.0	.	.
CCN1CCN(CCCNC(=O)c2cc3cc4ccc(OC)cc4nc3o2)CC1	-8.0	.	.
COC(=O)CC(=O)CSc1nc(C)cc(C)c1C#N	-47.0	120.8*	+
Cc1cccn2c(=O)c3cc(C#N)c(=NC(=O)c4ccncc4)n(CCCOC(C)C)c3nc12	-45.5	?	.
CN(C(=O)c1cccnc1)c1nnc(-c2cnccn2)s1	-33.4	4.5	.

Bioassay records as filed in PubChem BioAssay.
